# Unmarked numbers belong to inactive results. Calls come from the whole dose curve.
# Target: Tumor susceptibility gene 101 protein (Homo sapiens) (UniProt Q99816)
# Experiment: qHTS Validation Assay for Iinhibitors of HIV-1 Budding by Blocking the Interaction of PTAP/TSG101 (AID 485342); note: 0% is about no effect
# Conditions: TSG101-PTAP binding, fluorescence polarization, 4-point titration; series mostly up to 115 µM; fluorescence change: at the top concentration
# Source text: NIH Molecular Libraries Probe Production Network [MLPCN]
# NIH Chemical Genomics Center [NCGC]
# PI Name: Dr. Eric Freed, NCI
# Stages of the HIV-1 replication cycle, specifically virus assembly and release, provide underexploited targets for the development of novel antiviral inhibitors. The late stages of HIV-1 replication are mediated by the Gag precursor protein, Pr55Gag. Expression of Pr55Gag is both necessary and sufficient for the production of virus-like particles from Gag-expressing cells. The Gag protein hijacks key host proteins involved in endocytic machinery of the host cell to promote endosomal processing and viral budding. The budding process requires a direct interaction between a […] (PTAP) motif in the p6 domain of Gag and the cellular endosomal sorting protein known as Tsg101. In this way, the Gag PTAP motif promotes the host cells to recruit viral particles to the plasma membrane where the new viral particles are released, effectively turning the host cells into viral factories. A fluorescence anisotropy assay has been developed to quantitatively measure the PTAP-Tsg101 interaction which can be used to screen for inhibitors of this interaction.
# NCGC Assay Protocol Summary:
# Two uL of the Tsg101 binding domain in buffer (10 mM HEPES pH 7.5; 0.15 M NaCl, 0.01% Tween 20; 3 mM EDTA;0.1 mM TCEP) was dispensed into Greiner black MB 1536-well plates (final concentration 10 uM). Then, 23 nL of compounds or DMSO were delivered to each well using a pin tool. Finally, 2 uL of a FITC-labeled peptide containing the PTAP motif (1) in the same buffer was dispensed (50 nM final concentration) and the binding was allowed to proceed for 20 min. at r.t. Fluorescent polarization was determined using FITC excitation and polarized emission filters on a Perkin Elmer Viewlux.
# Keywords: Tsg101, PTAP, Gag, HIV, fluorescent polarization, MLSMR, MLPCN, NIH Roadmap, qHTS, NCGC
# Chain of Tumor susceptibility gene 101 protein (Homo sapiens) (Q99816 whole entry, looked up): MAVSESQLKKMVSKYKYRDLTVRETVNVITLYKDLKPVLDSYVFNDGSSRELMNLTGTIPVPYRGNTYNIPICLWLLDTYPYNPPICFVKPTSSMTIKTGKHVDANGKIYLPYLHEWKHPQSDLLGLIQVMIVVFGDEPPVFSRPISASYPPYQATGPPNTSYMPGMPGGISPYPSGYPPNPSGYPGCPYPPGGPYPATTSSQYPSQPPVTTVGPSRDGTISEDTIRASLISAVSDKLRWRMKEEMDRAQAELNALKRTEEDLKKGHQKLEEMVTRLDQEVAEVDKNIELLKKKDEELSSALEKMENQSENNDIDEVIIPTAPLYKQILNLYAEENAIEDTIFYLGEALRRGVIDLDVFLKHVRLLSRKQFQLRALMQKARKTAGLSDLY
row,SMILES,fluorescence change [%]
1,O=C(O)c1cc(=O)cc(C(=O)O)[nH]1,2.6
2,Oc1ccc(Cn2cc[nH]c2=S)cc1,4.13
3,Cc1nc2c(OCc3ccccc3)cccn2c1CC#N,11.5
4,CC(=O)N[C@@H](Cc1c[nH]c2ccccc12)C(=O)OCc1cc(C(F)(F)F)cc(C(F)(F)F)c1,-23
5,CC1CCN(CC[C@H]2CCCN2S(=O)(=O)c2cccc(O)c2)CC1,4.83
6,CCCCCCCCCCC/C=C\C(C)(C)/C=C\CCCC(=O)O,-23.5
7,S=C(S)N1CCCC1,2.88
8,CCCCS(=N)(=O)CC[C@H](N)C(=O)O (stereo not given in full),1.69
9,CC(=O)NNC(=O)N1Cc2ccccc2Oc2ccc(Cl)cc21,2.4
10,Nc1nc2c(nc(Br)n2C2OC3COP(=O)(O)O[C@@H]3C2O)c(=O)[nH]1 (stereo not given in full),6.47
11,COC(=O)C(C)(N)Cc1ccc(O)cc1 (stereo not given),-0.254
12,CC(=O)SC1CC2=CC(=O)CC[C@]2(C)C2CC[C@@]3(C)C(CC[C@@]34CCC(=O)O4)C12 (stereo not given in full),2.64
13,N=C(N)SCCc1cnc[nH]1,2.47
14,CN(C)CCC(c1ccc(Br)cc1)c1ccccn1 (stereo not given),-5.87
15,NC(C(=O)N[C@@H]1C(=O)N2C(C(=O)O)=C(Cl)CS[C@H]12)c1ccccc1 (stereo not given in full),1.98
16,O=C(O)c1cc2cc(F)ccc2[nH]1,5.92
17,Nc1nc2ccc(Cl)cc2c2nc(-c3ccco3)nn12,4.91
18,O=C(O)C1CCCNC1 (stereo not given),-2.35
19,COc1cc(C(O)C(=O)O)ccc1O (stereo not given),4.46
20,O=c1ccc2c(OCCCCc3ccccc3)c3ccoc3cc2o1,3.31

row,SMILES,fluorescence change [%]
1,N[C@H]1CONC1=O,0.631
2,CCCn1c(=O)c2[nH]c(C3CCCC3)nc2n(CCC)c1=O,-1.84
3,O=c1onc2cnc3ccccc3n12,-0.783
4,NC(=O)CC[C@H](N)C(=O)O,-1.42
5,C=C(C)C1CC=C(C(=O)O)CC1 (stereo not given),3.35
6,c1ccc(CN2CCC3(CCCc4ccccc43)CC2)cc1,-1.91
7,OC[C@H]1O[C@@H](n2cnc3cncnc32)[C@H](O)[C@@H]1O,2.61
8,COc1ccccc1N1CCN(CCCCN2C(=O)c3ccccc3C2=O)CC1,2.1
9,CCC1(O)CC2CN(CCc3c([nH]c4ccccc34)[C@@](C(=O)OC)(c3cc4c(cc3OC)N(C=O)C3[C@]45CCN4CC=C[C@@](CC)([C@@H](OC(C)=O)[C@]3(O)C(=O)OC)[C@H]45)C2)C1 (stereo not given in full),2.44
10,NC(N)=NC(N)=Nc1cccc(Cl)c1,4.05
11,O=c1cc(O)cc(/C=C/c2ccc(O)c(O)c2)o1,19.1
12,NCC(O)(CS(=O)(=O)O)c1ccc(Cl)cc1 (stereo not given),0.808
13,C[C@H]1CC2C3CCC4=CC(=O)C=C[C@]4(C)[C@@]3(Cl)[C@@H](O)C[C@]2(C)[C@@]1(O)C(=O)CO (stereo not given in full),3.71
14,NC(Cc1cccc(-c2ccccc2CP(=O)(O)O)c1)C(=O)O (stereo not given),-0.779
15,NC1C=CC=C(C(=O)O)C1 (stereo not given),2.8
16,CCCCC[C@H](CC(=O)NO)C(=O)N[C@H](C(=O)N1CCC[C@H]1CO)C(C)C,0.758
17,O=C(O)/C=C/c1cnc[nH]1,4.58
18,COc1ccc(-c2cc3ncc(C)n3c(Nc3ncccc3C(N)=O)n2)cc1OC,1.71
19,O=C1NC(=O)c2cc(Nc3ccccc3)c(Nc3ccccc3)cc21,-0.846
20,Cc1ccc([N+](=O)[O-])cc1S(=O)(=O)N(C)C,5.78
